This is an account of results in PubChem BioAssay (EPA / NIEHS).

The structures appear in SMILES notation. Results filed as inconclusive are left out. Activity calls are given as the source filed them. The calls were made as follows, unless noted: active = hit-call score of the fitted dose curve at least 0.9, where 1 is the maximum; inconclusive = response in the unintended direction; inactive = score below 0.9.

One assay concerns DIO2 (gene 1734). Nature of the assay: CCTE_GLTED_hDIO2: CCTE's human Deiodinase 2 (DIO2) Inhibition Assay, Great Lakes Toxicology and Ecology Division (GLTED) Lab (AID 2284050). An outline of the steps: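 Inhibition is judged by reduced iodide release: uninhibited human DIO2 frees iodide from substrate over 3 h, measured afterward by Sandell-Kolthoff colorimetry. Iodinated chemicals or nitrite, iron and thiocyanate may interfere.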
With `O=Nc1ccc(Nc2ccccc2)cc1`, the AC50 was 64.2 µM (active).

As for `CC(C)=CCCC(C)=CCCC(C)=CCO`, the AC50 was 28.5 µM (active).

Regarding `CCCCCCCCCCCCCC(=O)O`, the AC50 is 100 µM (active).

In the case of `CCCCCCCCCCCCCCCC(=O)OC[C@H](O)[C@H]1OC(=O)C(O)=C1O`, the AC50 was 27.5 µM (active).

System in a further assay: not listed separately
Nature of the assay: CCTE_Shafer_MEA_dev_spike_duration_mean: CCTE's Neural Network Formation Assay for Mean Spike Duration, Shafer Lab (AID 2284051; active = hit-call score of the fitted dose curve at least 0.9, where 1 is the maximum; inactive = score below 0.9;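 also: mean network spike duration pooled as area under curve over DIV 5 to 12 recordings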;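 as to AC50: potency for a decrease in mean network spike duration versus DMSO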). An outline of the steps: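 Primary rat cortical neurons on 16-electrode MEA wells (PEI-coated, laminin in plating drop), exposed from plating through DIV 12 with compound renewed at DIV 5 and 9. Mean network-spike duration recorded DIV 5, 7, 9, 12; trapezoidal AUC across days, DMSO baseline.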
As for `N#Cc1ccc(CC(=NNC(=O)Nc2ccc(OC(F)(F)F)cc2)c2cccc(C(F)(F)F)c2)cc1`, the half-maximal activity concentration (AC50) was 0.685 µM (active).

In the case of `CN(C)C(=N)N=C(N)N`, the result was inactive.

Regarding `c1ccc2c(c1)c1cccc3ccc4cccc2c4c31`, the result was inactive.

System in a further assay: not listed separately
Description: CCTE_Shafer_MEA_dev_network_spike_duration_std: CCTE's Neural Network Formation Assay for Standard Deviation of Network Spike Duration, Shafer Lab (AID 2284052; active = hit-call score of the fitted dose curve at least 0.9, where 1 is the maximum; inactive = score below 0.9;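 also: area under curve of spike duration SD across recording days 5 to 12; hits are decreases in network spike duration SD versus DMSO vehicle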). An outline of the steps: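 Primary rat cortical neurons on PEI-coated 16-electrode MEA wells, exposed from plating day 0 through day 12 with compound renewed at DIV 5 and 9. Network spike duration SD recorded on days 5, 7, 9, 12, collapsed as trapezoidal AUC; loss-of-signal fit versus DMSO.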
With `N#Cc1ccc(CC(=NNC(=O)Nc2ccc(OC(F)(F)F)cc2)c2cccc(C(F)(F)F)c2)cc1`, the AC50 is 0.525 µM (active).

Consider `CN(C)C(=N)N=C(N)N`, for which the result was inactive.

`c1ccc2c(c1)c1cccc3ccc4cccc2c4c31`: the call was inactive.

System in another assay: not listed separately
Description: CCTE_Shafer_MEA_dev_per_network_spike_spike_number_mean: CCTE's Neural Network Formation Assay for Mean Number of Spikes in a Network Spike, Shafer Lab (AID 2284053; active = hit-call score of the fitted dose curve at least 0.9, where 1 is the maximum; inactive = score below 0.9;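 as to AC50: fitted as decrease in spikes per network spike relative to DMSO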). Summed up: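 Primary rat cortical neurons on 48-well, 16-electrode MEA plates were exposed from plating to DIV 12, with dosing renewed on DIV 5 and 9. Spikes per network spike (0.05 s peak window) were recorded on DIV 5, 7, 9 and 12 and collapsed as trapezoidal AUC versus DMSO.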
With `N#Cc1ccc(CC(=NNC(=O)Nc2ccc(OC(F)(F)F)cc2)c2cccc(C(F)(F)F)c2)cc1`, the AC50 is 1.08 µM (active).

As for `CN(C)C(=N)N=C(N)N`, the outcome was inactive.

For `c1ccc2c(c1)c1cccc3ccc4cccc2c4c31`, the result was inactive.

System in the next assay: not listed separately
Description: CCTE_Shafer_MEA_dev_per_network_spike_spike_percent: CCTE's Neural Network Formation Assay for Percent of Spikes in a Network Spike, Shafer Lab (AID 2284054; active = hit-call score of the fitted dose curve at least 0.9, where 1 is the maximum; inactive = score below 0.9). Summed up:
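Metric: fraction of spikes falling in a 0.05 s window at network-spike peaks. Recordings were made on days 5, 7, 9 and 12 and collapsed by trapezoidal AUC. Cultures were rat cortical neurons on MEA plates, dosed continuously from plating, re-dosed at media changes.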
Take `N#Cc1ccc(CC(=NNC(=O)Nc2ccc(OC(F)(F)F)cc2)c2cccc(C(F)(F)F)c2)cc1`: the molecule was called inactive.

`CN(C)C(=N)N=C(N)N`: the molecule was classed as inactive.

As to `c1ccc2c(c1)c1cccc3ccc4cccc2c4c31`, the call was inactive.

Another assay deals with DIO3 (gene 1735). Nature of the assay: CCTE_GLTED_hDIO3: CCTE's human Deiodinase 3 (DIO3) Inhibition Assay, Great Lakes Toxicology and Ecology Division (GLTED) Lab (AID 2284055).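 Also: potency is for inhibition seen as loss of released iodide signal.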 Summed up: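 Human type 3 deiodinase, expressed via adenovirus system, was exposed to test chemicals for 3 hours in a cell-free format. Released iodide was then determined spectrophotometrically by Sandell-Kolthoff; plates ran in triplicate.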
With `CCC(=O)/C=C/C1C(C)=CCCC1(C)C` (stereo not drawn), the concentration at half-maximal activity (AC50) is 56.6 µM (active).

As to `O=C(Oc1ccccc1)c1ccc(O)cc1`, the AC50 was 52.9 µM (active).

As for `CCCCCCCCCCCCN`, the concentration at half-maximal activity (AC50) is 141 µM (active).

Consider `O=Nc1ccc(Nc2ccccc2)cc1`, for which the AC50 was 55.1 µM (active).

In the case of `CC(C)=CCCC(C)=CCCC(C)=CCO`, the AC50 was 17.9 µM (active).

Regarding `CCCCCCCCCCCCCC(=O)O`, the AC50 is 156 µM (active).

Take `CCCCCCCCCCCCCCCC(=O)OC[C@H](O)[C@H]1OC(=O)C(O)=C1O`: the concentration at half-maximal activity (AC50) was 4.09 µM (active).

System in another assay: not listed separately
Nature of the assay: CCTE_Shafer_MEA_dev_LDH: CCTE's Lactate Dehydrogenase Assay for Cytotoxicity in the Neural Network Formation Assay, Shafer Lab (AID 2284068).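 Also: exposure for twelve days from plating with re-dosing on DIV 5 and 9.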 An outline of the steps:
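Primary rat cortical neurons were plated on PEI/laminin MEA plates and exposed from day 0 for twelve days, with compound renewed at DIV 5 and 9. Cytotoxicity was determined by spectrophotometric LDH assay relative to DMSO.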
Take `N#Cc1ccc(CC(=NNC(=O)Nc2ccc(OC(F)(F)F)cc2)c2cccc(C(F)(F)F)c2)cc1`: the AC50 is 15 µM (active).

On to `CN(C)C(=N)N=C(N)N`, for which the outcome was inactive.

Take `c1ccc2c(c1)c1cccc3ccc4cccc2c4c31`: the call was inactive.

System in another assay: not listed separately
Nature of the assay: CCTE_Shafer_MEA_acute_AB: CCTE's Alamar Blue Assay for Cytotoxicity in the Neural Acute Assay, Shafer Lab (AID 2284069).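 Also: active compounds lower the viability signal compared with DMSO wells.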 Summed up: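 Primary rat cortical neurons on MEA plates, exposed acutely after baseline recording on day 13 or 15 post-plating. Viability by CellTiter Blue resazurin reduction (1:6 reagent dilution), fluorescence 544/590 nm; loss of signal versus DMSO.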
Consider `CCCCCCCCC=O`, for which the result was inactive.

For the molecule `OC[C@H]1O[C@H](O[C@]2(CCl)O[C@H](CCl)[C@@H](O)[C@@H]2O)[C@H](O)[C@@H](O)[C@H]1Cl`, the molecule was called inactive.

For `C[C@H]1C[C@@H]2[C@H]([C@@H](O)C[C@@]3(C)[C@H]2CC[C@]3(O)C(=O)CO)[C@@]2(C)C=CC(=O)C=C12`, the molecule was called inactive.

Turning to `C=C[Si](OCC)(OCC)OCC`, the result was inactive.

Consider `NCCNCCN`, for which the result was inactive.

On to `CC(C)(COC(=O)c1ccccc1)COC(=O)c1ccccc1`, for which the molecule was classed as inactive.

Consider `Cc1cc(C2(c3cc(C)c(O)cc3C)OS(=O)(=O)c3ccccc32)c(C)cc1O`, for which the outcome was inactive.
